# SMN2 splice enh: increases expression of the SMN2 splice variant; HEK293 SMN2-luciferase splicing reporter, luminescence, 30-36 h; 2.8% of 210,000 active; Potency, µM (highest dose often 46.1 µM), for the others: top-dose activity change, positive = activation, hits mostly activators; further: % of control where 0% means no effect; nearly all actives have a fitted effect of over 55% in size
#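 HEK293 cells carry an SMN2 […]–luciferase reporter in which exon 7 inclusion puts luciferase in frame. Cells were plated 10-12 h before compound addition, then incubated 30-36 h at 37C. ONE-Glo luminescence was read; sodium butyrate at 4.5 mM final served as control.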
# Rab9 promoter act: activators of Rab9 promoter | AID 485297 | Huh7 Rab9 promoter-luciferase reporter, luminescence, 24 h | 2.8% of 320,000 active | Potency, µM (series often up to 9.22 µM), inactives show at the top dose activation, negative = inhibition, usual class: activators; further: % of control where 0% means no effect; nearly all actives have a fitted effect of over 60% in size
#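 Promoter activation is measured as luciferase luminescence in Huh7 cells stably transfected with a Rab9 promoter–luciferase construct, following 24 h compound exposure at 37 °C and 10 min reagent incubation at ambient temperature.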
# FLuc modulator: firefly luciferase modulation, counter-screen for miR-21 project | P08659 | purified FLuc, Km substrates, luminescence inhibition | Potency, µM (titrated, usually from 57.5 µM), for inactives: at the top dose activity change, negative = inhibition, hits mostly inhibitors | 6.9% of 360,000 active;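 further: plate controls were vehicle for no effect and reference inhibitor for full effect; nearly all actives have a fitted effect of over 55% in size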
# Target sequence (P08659 whole entry, looked up): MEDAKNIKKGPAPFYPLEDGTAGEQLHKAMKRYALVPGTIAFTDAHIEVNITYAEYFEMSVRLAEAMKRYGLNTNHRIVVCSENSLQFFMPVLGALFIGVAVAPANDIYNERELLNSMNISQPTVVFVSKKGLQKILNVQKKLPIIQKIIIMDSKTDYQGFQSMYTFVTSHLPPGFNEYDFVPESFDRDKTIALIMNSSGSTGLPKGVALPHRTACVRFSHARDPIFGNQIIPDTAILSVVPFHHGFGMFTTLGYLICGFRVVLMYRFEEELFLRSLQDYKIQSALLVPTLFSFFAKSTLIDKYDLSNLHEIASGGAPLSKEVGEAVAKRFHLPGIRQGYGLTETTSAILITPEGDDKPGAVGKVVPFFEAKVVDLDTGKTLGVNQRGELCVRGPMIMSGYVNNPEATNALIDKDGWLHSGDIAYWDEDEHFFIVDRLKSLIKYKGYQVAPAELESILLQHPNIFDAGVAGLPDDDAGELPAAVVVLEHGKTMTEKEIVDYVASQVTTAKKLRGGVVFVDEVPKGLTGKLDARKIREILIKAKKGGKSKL
#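 Purified P. pyralis luciferase (10nM final) with 10uM D-luciferin and 10uM ATP (Km levels) in 50mM Tris acetate pH 7.5, 10mM Mg acetate, 0.01% Tween-20, 0.05% BSA; qHTS 6-point titration, ~60 µM downward; luminescence read.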
# ELG1 genotox: genotoxicity induction in ELG1-luciferase HEK293T cells | HEK293T ELG1-luciferase reporter, luminescence, 16 h | Potency, µM (series often up to 46 µM), for inactives: top-dose activity change, positive = activation, usual class: activators | 1.3% of 330,000 active; further: % of control where 0% means no effect; nearly all actives have a fitted effect of over 60% in size
#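 Screening used a luciferase reporter fused to human ELG1 in HEK293T cells. Luminescence was read on a CCD plate imager after 16 hr exposure and 30 min ONE-Glo incubation.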
# KinaseGlo FLuc: Kinase-Glo luciferase inhibition (counter-screen); Q27757; Kinase-Glo luciferase, ATP luminescence, 8 min; Potency, µM (top dose mostly 38.3 µM), for inactives: at the top dose activity change, negative = inhibition, usual class: inhibitors; 0.28% of 200,000 active; AID 1379; further: on the % scale 0 is the no-effect control and ±100 the full control effect; nearly all actives have a fitted effect of over 60% in size
#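 Light output from Kinase-Glo luciferase with luciferin and 10 uM ATP in 50 mM imidazole pH 7.2, KCl, MgCl2, Tween 20, BSA; compound pin-delivered, 8-min ambient incubation, then luminescence read.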
# NPC1 promoter act: activates the NPC1 promoter; Huh7 NPC1 promoter luciferase reporter, 24 h; Potency, µM (top dose mostly 9.22 µM), without a hit: at the highest dose activation, usual class: activators; 2.4% of 320,000 active; AID 485313; further: % of control where 0% means no effect; nearly all actives have a fitted effect of over 60% in size
#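 Huh7 reporter cells (NPC1 promoter driving luciferase) are dosed with compound for 24 h at 37 °C, 5% CO2; luciferase detection reagent is then added and luminescence measured after 10 min at ambient temperature.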
# * marks the source's active call; other numbers are inactive results; ? = inconclusive; nt = no result shown; [ ] = dose if it differs, or a comment. Shown are actives, neighbours in structure and some others; about 7.5% of the full set was active somewhere. The call rests on the fitted dose curve; in most records, active means well fitted curve in the direction sought with a large enough effect; inconclusive means small, poorly fitted or top-dose-only effect, or another doubt; inactive means no such curve, though single readings can be large; an effect the other way counts as inactive or inconclusive. Potency means the concentration at half of the fitted maximal effect.
SMILES,SMN2 splice enh,Rab9 promoter act,FLuc modulator,ELG1 genotox,KinaseGlo FLuc,NPC1 promoter act
CCOC(=O)N1CCC(NC(=O)C(NC(=O)C2CCC(C)CC2)C(C)CC)CC1 (stereo unspecified),7%,1%,8%,0%,7%,-3%
COc1ccc(NC(=O)c2ccccc2NS(C)(=O)=O)cc1OC,-4%,-5%,17µM*,-3%,-1%,-5%
O=C(Nc1cccc(-c2cnc3ccccc3n2)c1)c1ccc(Cl)cc1,7%,12%,-10%,8%,0%,6%
O=C(N/N=C/c1ccncc1)c1cccc(N/N=C/c2ccncc2)c1,?,?,11µM*,-2%,2%,3.5µM*
O=C1OC(c2ccccc2)=C/C1=C/c1cccs1,7%,3%,0.67µM*,2%,-7%,3%
CCOC(=O)Nc1nnc(-c2ccc(OC)c(OC)c2)s1,5.6µM*,6%,1%,4%,-3%,-3%
O=C(O)COc1ccc2occ(C(=O)c3ccccc3)c2c1,9%,-8%,?,-1%,-5%,-3%
O=C(c1cc(-c2ccc(Cl)cc2Cl)on1)N1CCOCC1,1.3µM*,0.32µM*,0.76µM*,0.65µM*,-5%,0.4µM*
CC(C)C(=O)Nc1ccccc1C(=O)OCC(=O)c1ccc2c(c1)OCCO2,-18%,2.8µM*,1.3µM*,0%,1%,?
CC(=O)Nc1cccc(C(=O)OCC(=O)c2ccccc2Cl)c1,22%,0.79µM*,?,?,-5%,3.5µM*
COc1ccc(NC(=O)C(CC(C)C)NS(=O)(=O)c2ccc3c(c2)oc(=O)n3C)cc1Cl (stereo unspecified),-3%,nt,-1%,nt,nt,nt
Cc1ccc(-c2nnn(CC(=O)N(CC(=O)NC3CCCCC3)c3ccccc3F)n2)o1,nt,-4%,0%,1%,nt,5%
Cc1ccc(-c2c3c(nc4sc(C(N)=O)c(N)c24)CCC3)cc1,5%,?,17µM*,0%,3%,-4%
Cc1cc(NC(=O)c2ccccc2[N+](=O)[O-])ccc1Br,26%,?,17µM*,?,2%,28%
Cc1cccc(Nc2nnc(SCC(=O)NCc3cccs3)s2)c1C,8%,-3%,-17%,-1%,0%,-4%
Cc1csc(NC(=O)c2ccco2)n1,-7%,3%,-2%,-1%,-4%,1%
CC(C)N1C(=O)CN(C2CCCCCC2)C(=O)C1c1ccccc1F (stereo unspecified),7%,?,-14%,?,-2%,3.5µM*
O=C(ON=C1CCN(S(=O)(=O)c2ccccc2)CC1)c1ccc(F)cc1,-6%,3%,-15%,0%,-3%,-4%
COc1cccc(-c2nc(-c3cccs3)no2)c1,nt,2.5µM*,0.27µM*,?,nt,2.8µM*
N#Cc1ccc(/C=C\c2nccc3c2[nH]c2ccccc23)cc1,-13%,11%,?,6%,0%,?
Cc1csc(NC(=O)c2ccc3c(=O)n4c(nc3c2)CCCCC4)n1,nt,1.1µM*,8.5µM*,16%,nt,3.5µM*
Cc1csc2nc(CNC(=O)C3CC=CCC3C(=O)O)cn12 (stereo unspecified),18%,0%,-2%,-4%,3%,-3%
COc1cccc2sc(=NC(=O)CS(=O)(=O)c3ccc(Cl)cc3)n(C)c12,nt,-16%,-3%,-1%,nt,-8%
O=C(Nc1cc(Cl)ccc1-n1cncn1)C1CC1,nt,3%,3%,-11%,nt,1%
Cn1cc(CNCc2ccccc2OCC(O)CN2CCc3ccccc3C2)cn1 (stereo unspecified),nt,-3%,0%,2%,1%,0%
SMILES,SMN2 splice enh,Rab9 promoter act,FLuc modulator,ELG1 genotox,KinaseGlo FLuc,NPC1 promoter act
COc1cccc(C(=O)NCC(=O)N/N=C/c2cccnc2)c1,nt,0%,3%,2%,nt,-2%
CC(C)(C)c1ccc(OCc2nc3ccccc3n2CCOc2ccccc2)cc1,-35%,nt,-5%,nt,nt,nt
COc1ccccc1NS(=O)(=O)c1cc(C(=O)NCCC(C)C)ccc1F,-5%,0%,-11%,-9%,-1%,-7%
Cc1c(C(=O)N(C)Cc2cccc(F)c2)oc2c(Cl)cccc12,nt,-6%,-1%,0%,nt,-6%
CC(=O)c1cccc(NC(=O)c2cccc(N3C(=O)c4ccccc4C3=O)c2)c1,nt,2%,-15%,9%,nt,0%
COC(=O)c1ccccc1N=Nc1c(N)[nH][nH]c1=O,nt,-4%,11µM*,-8%,nt,-2%
COc1ccccc1CN=C1Nc2ccccc2CS1,?,?,24µM*,13%,-1%,?
CC(=O)c1cccc(NC(=O)c2cc(-c3ccc(F)cc3)on2)c1,-12%,0%,?,11%,-3%,21%
CN1CCN(C(=O)c2ccc(COc3cc(Cl)ccc3Cl)o2)CC1,nt,-4%,-3%,6%,nt,-1%
O=C(O/N=C1\CCS(=O)(=O)c2sccc21)c1ccc(F)cc1,3%,-5%,?,0%,-1%,-1%
COc1ccc(NC(=O)CC(CC(=O)O)c2cc(OC)c(OC)c(OC)c2)cc1 (stereo unspecified),nt,-2%,1%,-1%,nt,-1%
O=c1c2cc(-c3ccccc3)sc2ncn1/N=C/c1ccco1,10%,3.5µM*,8.5µM*,?,-3%,?
Cc1ccc(C(=O)Nc2ccc(C)c(S(=O)(=O)Nc3ccccc3Cl)c2)s1,-52%,-3%,?,-3%,-4%,3%
Cc1ccccc1NC1=CC(=O)CC(C)(C)C1,0%,11%,-2%,-2%,-5%,-4%
Cc1ccc2nc(-c3ccc(NC(=O)CN4C(=O)NC(C)(c5ccc(OC(F)F)cc5)C4=O)cc3)sc2c1 (stereo unspecified),nt,1.4µM*,5.4µM*,21µM*,nt,2.5µM*
Cc1ccc(OCCCN2CCOCC2)c([N+](=O)[O-])c1,?,?,21µM*,?,5%,?
O=C(/C=C/c1ccccc1)Nc1ccc2c(c1)OCCO2,1.1µM*,0.45µM*,0.21µM*,?,-13%,0.5µM*
COc1ccc(-c2cc(C(=O)N3CCN(C(c4ccccc4)c4ccccc4)CC3)no2)cc1,-30%,-1%,-2%,-10%,-2%,-7%
CCOC(=O)c1cccc(-c2c(-c3ccccc3)ncc3cc(OC)c(OC)cc23)c1,nt,-1%,?,4%,nt,?
CC(C)CC(=O)Nc1cccc(C(=O)Nc2ccccc2C(=O)O)c1,14%,-3%,15µM*,-1%,-1%,-2%
Cc1cccc(C(=O)NNC2=CC(=O)CC(C)(C)C2)c1O,nt,?,11µM*,?,nt,25%
O=C(/C=C/c1cccc(Cl)c1)NCCc1ccccc1,15%,-6%,?,?,5%,1%
O=C(NCc1ccco1)c1cc(-c2ccc(Cl)cc2)on1,-11%,?,-11%,16%,0%,3.2µM*

# Source: PubChem BioAssay (National Center for Advancing Translational Sciences (NCATS))
